Measured potencies and affinities stand elsewhere. Inconclusive results are not listed. Calls of active or inactive are those of the source.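 The calls were made as follows: active = samples whose fitted half-maximal inhibition concentration is no more than ten times the top valid dose tested; inconclusive = flat response between -70 and -30, or invalid curve fit; inactive = flat within 30 of zero, potency above limit, or signal rising.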
Target: Trypsin (Sus scrofa) (UniProt P00761)
Assay: trypsin protease activity blockade – biochemical, quenched peptide fluorescence, cherry-pick, selectivity assay for Rce1 protease inhibitor project, dose response (AID 488789);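 also: more negative means stronger trypsin inhibition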
Details: porcine trypsin, quenched peptide cleavage fluorescence; series mostly up to 10 µM

Trypsin (Sus scrofa), sequence (P00761 whole entry, looked up): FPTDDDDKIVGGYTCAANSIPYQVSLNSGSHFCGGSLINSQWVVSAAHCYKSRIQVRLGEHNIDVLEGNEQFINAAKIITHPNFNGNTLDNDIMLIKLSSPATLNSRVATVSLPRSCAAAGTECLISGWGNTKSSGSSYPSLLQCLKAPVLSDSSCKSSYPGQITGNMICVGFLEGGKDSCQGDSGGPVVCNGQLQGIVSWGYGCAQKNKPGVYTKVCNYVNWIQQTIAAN

| Structure (SMILES) | outcome |
| --- | --- |
| CC(C)[C@H](NC(=O)OCc1ccccc1)C(=O)OCC(=O)Nc1c(F)cccc1F | inactive |
| CCCCCCCCNC(C)C(O)c1ccc(SC(C)C)cc1 (stereo not drawn) | inactive |
| Cc1cccc2sc(N(CCN(C)C)C(=O)c3ccc4ccccc4c3)nc12 | inactive |
| CC(=O)c1c(O)cc(O)c(C(C)=O)c1O | inactive |
| Cc1ccc(-c2nc(SCC(=O)N(C)C3CCS(=O)(=O)C3)[nH]c2-c2ccc(C)cc2)cc1 (stereo not drawn) | inactive |
| CN(C)CCN(C(=O)c1ccc2ccccc2c1)c1nc2ccc(Br)cc2s1 | inactive |
| COC(C[C@H](O)C[C@H](O)[C@@H](C)OCc1ccccc1)OC | inactive |
| CSc1ccc(C(=O)C2CCCN(C(=O)c3cccnc3SC)C2)cc1 (stereo not drawn) | inactive |
| COC(=O)C1CCCN1S(=O)(=O)c1ccc2ccccc2c1 (stereo not drawn) | inactive |
| O=C(O)CCC(=O)c1ccc(-c2ccccc2)cc1 | inactive |
| CC1CCN(Cc2c(C(=O)N/N=C/c3cccc(C(F)(F)F)c3)nnn2-c2nonc2N)CC1 | inactive |
| CC(C)N1CCN(Cc2ccc(OCc3ccccc3)cc2)CC1CCO (stereo not drawn) | inactive |
| O=C(O)CCc1nc2cc(C(F)(F)F)ccc2n(Cc2ccccc2)c1=O | inactive |
| CC(C)c1c(C(=O)N/N=C/c2cccc3ccccc23)nnn1-c1nonc1N | inactive |
| CCn1cc(C(=O)N[C@H](C)c2ccccc2)c(=O)c2cc(F)c(N3CCN(C)CC3)cc21 | inactive |
| Cc1cc(C)n(Cc2ccc(NC(=O)c3ccc(COc4ccccc4Br)cc3)cc2)n1 | inactive |
| O=C1CN(C(=O)NCC(=O)N2CCCC2)c2ccccc2N1 | inactive |
| COC(C/C=C\C(=O)[C@H](C)OCc1ccccc1)OC | inactive |
| COc1ccc(Cl)cc1C(=O)Nc1ccc2c(c1)OCO2 | inactive |

| Structure (SMILES) | outcome |
| --- | --- |
| Cc1cccc(N2C(=O)c3cccc4c(N5CCCCC5)c([N+](=O)[O-])cc(c34)C2=O)c1C | inactive |
| CN(C)S(=O)(=O)c1ccc(NC(=O)/C=C/c2ccccc2Cl)cc1 | inactive |
| CCCCCCCCCCC[N+](C)(C)CC/C=C1/c2ccccc2Sc2ccc(Cl)cc21 | inactive |
| CC(C)NCC(O)COCCOc1ccc(Br)cc1 (stereo not drawn) | inactive |
| CCCCCCCCCCOC(=O)Cn1c(COc2ccccc2C)[n+](C)c2ccccc21 | inactive |
| COC(=O)c1ccccc1NC(=O)NCc1cccnc1 | inactive |
| COc1ccc(OC)c(/C=N/c2c(-c3ccc(O)c(OC)c3)nc3ccccn23)c1 | inactive |
| O=C1C(=O)N(C/C=C/c2ccccc2)c2ccccc21 | inactive |
| Cc1ccccc1OC(C)C(=O)N1CCC(Cc2ccccc2)CC1 (stereo not drawn) | inactive |
| COCCNc1nc(N)c([N+](=O)[O-])c(N2CCCCCC2)n1 | inactive |
| Cc1cccc(NC(=O)c2cc(S(=O)(=O)N3CCCCC3)c[nH]2)c1C | inactive |
| CCCCCCCCCC[N+](C)(C)CC/C=C1/c2ccccc2Sc2ccc(Cl)cc21 | inactive |
| COc1cccc(-c2csc(N3CCN(C(=O)NC45CC6CC(CC(C6)C4)C5)CC3)n2)c1 | inactive |
| CN(C)c1cc(O)c(C(=S)Nc2ccccc2)c(N(C)C)c1 | inactive |
| O=C(Nc1ccccc1N1CCOCC1)C1CCN(S(=O)(=O)c2ccc(F)cc2)CC1 | inactive |
| N#Cc1c(OCC(=O)c2ccccc2)nc2c(c1-c1ccco1)CCc1ccccc1-2 | inactive |
| CCOC(=O)C1CCCN(S(=O)(=O)c2cc3[nH]c(=O)c(=O)[nH]c3cc2C)C1 (stereo not drawn) | inactive |
| COc1cccc(-c2c(C(=O)N/N=C/c3sccc3C)nnn2-c2nonc2N)c1 | inactive |
| COC(=O)C(Cc1ccccc1)OS(N)(=O)=O (stereo not drawn) | inactive |

Source: PubChem BioAssay AID488789 (Broad Institute, 2010)
